rCAG RNA binder: binds r(CAG) RNA repeats | r(CAG) RNA repeat, TO-PRO-1 dye displacement fluorescence | inhibition, % at 3 µM | 1.3% of 370,000 active | AID 651821;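 active means inhibition above the plate cutoff, the mean of all test compounds on that plate plus 3 SD, cut at about 35% in these data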;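 further: 0% = DMSO alone and 100% = 100 µM mitoxantrone as full dye displacement; higher means more dye released from RNA so lower well fluorescence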
ADAM17 inh: inhibits human ADAM17; P78536; recombinant ADAM17, EDANS/DABCYL FRET peptide cleavage; inhibition, % at 6.95 µM; 0.83% of 370,000 active; AID 720648;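 active means inhibition above the mean of compounds lying between control limits plus 3 SD, set per campaign, cut at about 8.5% in these data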;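 further: 0% = DMSO-only wells as the low control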
AHR activator: human AHR activation; activation, % at 5 µM; AHR-responsive luciferase reporter cells, luminescence; AID 2796; P35869; 2.5% of 320,000 active; in the data active means activation above about 47%;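 further: 0% = vehicle wells and 100% = reference agonist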
GRIN3A LBD mod: modulates the human NR3A ligand-binding domain; Tm shift relative to glycine control, % at 25 µM; AID 1259313; NR3A LBD differential scanning fluorimetry, Tm shift; 0% = protein alone, 100% = glycine-bound protein; 2.5% of 340,000 active;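 active means melting temperature shift of at least 10% of the positive control shift, at one fixed dose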
ADAM10 inh: inhibits human ADAM10; recombinant ADAM10, EDANS/DABCYL FRET peptide cleavage, 3 h; 0.62% of 370,000 active; inhibition, % at 7 µM; AID 720582;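 active means inhibition above a per-campaign cutoff equal to the mean of compounds falling between control-based bounds plus 3 SD, cut at about 20% in these data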;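 further: 0% = DMSO wells while the 100% control is not disclosed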
Target sequence (O14672 214-748 limits assumed): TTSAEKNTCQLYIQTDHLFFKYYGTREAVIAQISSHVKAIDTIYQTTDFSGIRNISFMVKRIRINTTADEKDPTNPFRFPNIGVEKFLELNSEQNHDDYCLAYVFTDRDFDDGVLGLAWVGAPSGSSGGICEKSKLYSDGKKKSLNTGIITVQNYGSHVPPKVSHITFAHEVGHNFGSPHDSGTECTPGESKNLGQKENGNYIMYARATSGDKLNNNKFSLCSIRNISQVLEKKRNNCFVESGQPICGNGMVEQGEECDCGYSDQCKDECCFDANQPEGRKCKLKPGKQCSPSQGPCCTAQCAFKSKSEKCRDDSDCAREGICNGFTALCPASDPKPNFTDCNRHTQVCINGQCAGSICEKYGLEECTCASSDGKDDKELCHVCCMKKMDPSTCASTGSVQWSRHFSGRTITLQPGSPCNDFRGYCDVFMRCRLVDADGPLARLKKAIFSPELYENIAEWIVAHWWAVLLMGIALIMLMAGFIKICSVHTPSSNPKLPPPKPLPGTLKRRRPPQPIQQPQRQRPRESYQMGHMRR
KLK7 zymogen act: proKLK7 (human) activation, primary screen. purified proKLK7, EDANS-DABCYL substrate fluorescence; 100% is mature enzyme control, 0% vehicle. activation, % at 7 µM. 0.9% of 370,000 active. AID 652039;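 active means activation above the mean of all tested compounds plus 3 SD, computed per campaign excluding outliers beyond control limits, cut at about 13% in these data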
ADAM10 counter: inhibits human ADAM10 in ADAM17 exosite counter-screen; shares compounds with ADAM17 inh; recombinant ADAM10, EDANS/DABCYL FRET peptide cleavage, 3 h; inhibition, % at 6.95 µM; 47% of 2,900 active; AID 743256;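 active means mean inhibition over the triplicate runs exceeds the activity threshold set in the earlier primary screen, cut at about 20% in these data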;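 further: 0% = DMSO wells and 100% = marimastat wells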
ADAM17 confirm: human ADAM17 inhibition, confirmation. shares compounds with ADAM17 inh. recombinant ADAM17, EDANS/DABCYL QFRET peptide cleavage. inhibition, % at 6.95 µM. 65% of 2,900 active. AID 743257;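 active means mean inhibition across replicates above the hit cutoff set in the primary screen, cut at about 8.5% in these data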;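 further: 0% = DMSO wells and 100% = marimastat wells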
Starred values were filed as active, the others as inactive. Rows were chosen to be rich in hits. Some 7% of all compounds tested hit in one or more screens of this group.

Screening O=c1[nH][nH]c(-c2ccccc2)c1C=Nc1ccc(C(F)(F)F)cc1 returned rCAG RNA binder 6.0, ADAM17 inh 12.7*, AHR activator 10.4, GRIN3A LBD mod 0.0, ADAM10 inh 13.5, KLK7 zymogen act -0.3, ADAM10 counter 14.1 and ADAM17 confirm 6.9.
Screening COc1ccc([N+](=O)[O-])cc1NC(=O)C(C)OC(=O)c1ccccc1C(=O)c1ccc(Cl)cc1 (centres undefined) returned rCAG RNA binder 9.1, ADAM17 inh 8.8*, AHR activator 4.1, GRIN3A LBD mod -7.7, ADAM10 inh 13.0, KLK7 zymogen act 0.2, ADAM10 counter 46.1* and ADAM17 confirm 18.2*.
For O=c1oc(C2(O)CCCCC2)cc2ccccc12 the results were rCAG RNA binder -0.3, ADAM17 inh -6.9, AHR activator -0.1, GRIN3A LBD mod -0.5, ADAM10 inh -24.4 and KLK7 zymogen act -0.5.
`Cc1sc2nc(SCC(=O)OC(C)C)n(C)c(=O)c2c1C` gave rCAG RNA binder -1.5, ADAM17 inh 14.5*, GRIN3A LBD mod -2.6, ADAM10 inh -4.5, KLK7 zymogen act -0.7, ADAM10 counter -5.7 and ADAM17 confirm -0.8.
COc1ccc(-n2c(O)c(/C=N/Nc3nc(C)cc(C)n3)c3ccccc3c2=O)cc1OC was read as rCAG RNA binder 4.1, ADAM17 inh -25.2, AHR activator 3.3, GRIN3A LBD mod -2.4, ADAM10 inh -79.2 and KLK7 zymogen act 1.9.
Screening Cc1ccc(C(=O)c2cn[nH]c2-c2ccccc2O)cc1 returned rCAG RNA binder 5.2, ADAM17 inh 8.8*, AHR activator 2.6, GRIN3A LBD mod 0.0, ADAM10 inh 15.0, KLK7 zymogen act -0.5, ADAM10 counter -1.8 and ADAM17 confirm -1.0.
For Cc1cc(/C=N/NC(=O)c2cccs2)c(C)n1-c1ccccc1 the results were rCAG RNA binder 3.9, ADAM17 inh -2.5, AHR activator 1.7, GRIN3A LBD mod -2.1, ADAM10 inh -0.9 and KLK7 zymogen act -1.2.
Cc1cc(N)ccc1-n1nc2ccccc2n1 was read as rCAG RNA binder -2.7, ADAM17 inh -7.9, AHR activator -5.6, GRIN3A LBD mod -2.5, ADAM10 inh -10.2 and KLK7 zymogen act -0.5.
For c1ccc(-c2cccc(CNc3nc(-c4ccccn4)nnc3-c3ccccc3)c2)cc1 the results were ADAM17 inh 9.0*, ADAM10 inh 14.3, ADAM10 counter 8.8 and ADAM17 confirm 6.3.
For CC(=O)N/C(=C\c1ccccc1)C(=O)Nc1ccccc1C the results were rCAG RNA binder 2.2, ADAM17 inh -1.1, AHR activator -0.1, GRIN3A LBD mod -2.0, ADAM10 inh 6.7 and KLK7 zymogen act -0.3.
O=C(CN1c2ccccc2Sc2ccccc21)N/N=C/c1ccc([N+](=O)[O-])cc1 was read as rCAG RNA binder 22.5, ADAM17 inh 12.5*, AHR activator 0.6, GRIN3A LBD mod 32.5*, ADAM10 inh 15.4, KLK7 zymogen act 0.5, ADAM10 counter 29.1* and ADAM17 confirm 17.1*.
`COC(=O)c1ccc(C=NNC(=O)c2cc(-c3ccc(C)c(C)c3)n[nH]2)cc1` gave rCAG RNA binder 4.0, ADAM17 inh 2.9, ADAM10 inh 4.5 and KLK7 zymogen act -0.1.
Cc1nc2c(OCc3ccc(OC(F)F)cc3)cccn2c1N(C)C(=O)CCC1CCCC1 was read as rCAG RNA binder 0.2, ADAM17 inh -0.6, ADAM10 inh -3.1 and KLK7 zymogen act -0.3.

Compound activity from PubChem.
